Bioassay records as filed in PubChem.
The list is not random: actives were taken first. Their share in the collection is about 3.5%.
BoNT A protease: blocks Botulinum neurotoxin A light chain protease. multiplex microsphere protease substrate cleavage, flow cytometry. inhibition, % at 10 µM. actives 0.17% (n = 360,000). AID 588499; note: plate controls were buffer without enzyme for full effect and enzyme alone for no effect
Autofluor counter: counter-screen for toxin protease inhibitors: compound fluorescence. fluorescence intensity (test concentration not listed). actives 3.1% (n = 360,000). AID 624483. compound autofluorescence counterscreen, microsphere flow cytometry; active compounds read high; in the data active = fluorescence intensity above about 16000; inconclusive = no clear call, values can overlap the other calls
BH1578 lux ind: induces V. cholerae light production without autoinducers | V. cholerae BH1578 lux reporter, luminescence, 6 h | activation, % at 18.7 µM | actives 0.16% (n = 350,000); in the data active = activation mostly above about 9.7%, no sharp cut-off; inconclusive = no clear call, values can overlap the other calls; inactive = mostly below about 3.7%
Anthrax LF inh2: inhibitors of Bacillus anthracis lethal factor protease | multiplex microsphere protease cleavage assay, LF | inhibition, % at 10 µM | actives 0.12% (n = 360,000) | P15917; note: plate controls were buffer without enzyme for full effect and enzyme alone for no effect
Target sequence (P15917 whole entry, looked up): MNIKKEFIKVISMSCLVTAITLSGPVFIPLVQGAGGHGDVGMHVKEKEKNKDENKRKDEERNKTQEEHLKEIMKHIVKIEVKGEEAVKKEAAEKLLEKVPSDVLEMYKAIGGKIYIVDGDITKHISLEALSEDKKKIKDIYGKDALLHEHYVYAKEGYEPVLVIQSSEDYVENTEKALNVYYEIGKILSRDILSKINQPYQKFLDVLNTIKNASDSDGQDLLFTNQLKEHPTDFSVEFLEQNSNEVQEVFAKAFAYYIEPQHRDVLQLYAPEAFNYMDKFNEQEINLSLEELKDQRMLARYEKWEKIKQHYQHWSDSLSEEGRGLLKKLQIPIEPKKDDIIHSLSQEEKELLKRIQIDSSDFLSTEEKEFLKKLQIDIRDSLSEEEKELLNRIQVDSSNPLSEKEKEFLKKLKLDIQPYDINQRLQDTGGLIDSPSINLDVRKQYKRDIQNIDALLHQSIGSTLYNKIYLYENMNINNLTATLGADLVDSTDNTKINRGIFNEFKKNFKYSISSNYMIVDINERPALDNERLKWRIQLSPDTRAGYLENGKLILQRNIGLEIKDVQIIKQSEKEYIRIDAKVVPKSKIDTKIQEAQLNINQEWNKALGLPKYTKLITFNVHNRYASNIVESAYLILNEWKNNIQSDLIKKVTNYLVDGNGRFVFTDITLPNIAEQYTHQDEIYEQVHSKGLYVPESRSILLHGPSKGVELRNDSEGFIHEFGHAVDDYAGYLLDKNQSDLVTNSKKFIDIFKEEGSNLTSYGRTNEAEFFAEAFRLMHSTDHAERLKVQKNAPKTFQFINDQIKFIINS
BoNT F protease: inhibitors of Botulinum neurotoxin F light chain protease | inhibition, % at 10 µM | actives 0.22% (n = 360,000) | AID 588497 | Multiplex microsphere protease cleavage assay, flow cytometry; in the data active = inhibition above about 35%, passing the limit was not always enough; inconclusive = no clear call, values can overlap the other calls; note: plate controls were buffer without enzyme for full effect and enzyme alone for no effect
* hit, by the source's call; i = inactive; ? = inconclusive; · = not tested or not shown. Cut-off read from the data, not from the text of the source, unless noted: active = inhibition above about 30%; inconclusive = no clear call, values can overlap the other calls; inactive = below that.

SMILES | BoNT A protease | Autofluor counter | BH1578 lux ind | Anthrax LF inh2 | BoNT F protease
N#CC1=C2SCN(Cc3ccco3)CN2C(=O)CC1c1ccc(Cl)cc1 (configuration not stated) | 2.6 | 22500* | -1.4 | 1.0 | 1.6
CC(NCCCSc1ccccc1)C(O)c1ccc(O)cc1 (configuration not stated) | -0.1 | 2943 | 3.1 | -9.4 | -6.2
CC(=O)N1CCN(Cc2nc3cc(NC(=O)c4ccccc4Cl)ccc3n2C)CC1 | 0.0 | 4843 | i | 5.1 | -2.0
COc1cccc(C(=O)N2CCCC(c3nc(-c4cccs4)no3)C2)c1 (configuration not stated) | -0.2 | 10849 | -0.3 | -1.6 | 1.4
COc1ccc(NC(=O)c2cc(-c3cccnc3)nc3c(C)c(C)ccc23)c(OC)c1 | 9.2 | 17562* | -0.2 | -0.1 | 9.4
Clc1ccc(CN2CCN(c3ncccn3)CC2)c(Cl)c1 | -5.2 | 4112 | -0.3 | 5.3 | -28.8
N#C/C(=C\c1ccc(Cl)cc1)C(=O)Nc1cccnc1 | ? | 4266 | i | 8.6 | ?
Cn1c(CN2CCCC2)nc2cc(NC(=O)C3CCCCC3)ccc21 | -0.2 | 17014* | -0.5 | 1.2 | 0.1
Clc1ccc(Nc2ncn[nH]2)cc1 | -0.1 | 23107* | i | 1.0 | -2.2
Cc1cc(N2CCC(C(=O)N3CCN(c4cccc(C)c4C)CC3)CC2)n2ncnc2n1 | -5.4 | 17532* | i | -6.4 | -5.7
Cc1oc(-c2ccc(Cl)cc2)nc1CN1CCC(C(=O)NCc2cccnc2)CC1 | -1.9 | 16967* | -5.3 | -2.4 | -6.4
COCCN(CCOC)C(=O)c1c[nH]c2ccc(S(=O)(=O)N(C)c3ccc(F)cc3)cc2c1=O | 2.5 | 18595* | i | 2.7 | 2.4
CCCCOC(=O)CCc1nc2ccccc2[nH]c1=O | 9.0 | 18710* | i | 2.6 | 12.3
Clc1cccc(CNc2ccn3nc(-c4cccc(Cl)c4)cc3n2)c1 | 0.1 | 3039 | -0.8 | -4.5 | -0.7
O=C1/C(=C\c2ccncc2)N2CCC1CC2 | -1.5 | 6041 | -0.5 | -9.9 | -35.1
CCOc1ccc(NC(=S)NC(=O)c2ccco2)cc1 | -1.2 | 3267 | i | -4.6 | -18.1
COc1ccccc1C(=O)COC(=O)CCCN=C1NS(=O)(=O)c2ccccc21 | 1.1 | 6256 | -0.7 | 9.8 | ?
COc1ccc(NC(=O)CN2CCN(S(=O)(=O)c3ccc(Cl)cc3)CC2)cc1 | -1.6 | 22877* | -0.2 | 0.2 | -3.0
CCN(c1ccccc1)S(=O)(=O)c1ccc(Cl)c(NC(=O)CNCc2ccccc2OC)c1 | -0.4 | 3906 | i | -5.6 | 0.1
Cc1n[nH]c(C)c1CCC(=O)N/N=C/c1cccs1 | · | · | -0.6 | · | ·
O=C(O)CCc1nn2c3ccccc3n(CC(=O)c3ccccc3)c2nc1=O | 1.0 | 22951* | -2.5 | -1.0 | -0.3
CCC(=O)Nc1cc(-c2nn(C)c(=O)c3ccccc23)ccc1OC | 2.7 | 21426* | -1.2 | 0.2 | 2.8
COCCn1ccc2c(OCC(=O)NCc3ccc(C)cc3)cccc2c1=O | 2.7 | ? | -1.2 | 5.6 | -5.0
CC1CCN(S(=O)(=O)c2ccc(NC(=O)CCN3C(=O)c4ccccc4C3=O)cc2)CC1 | 2.1 | 19423* | i | -5.4 | 0.2
C=CCOc1cccn2c(N(C)C(=O)c3ccc(OC)cc3)c(CC)nc12 | 0.0 | 4013 | -0.1 | -4.4 | -2.1
SMILES | BoNT A protease | Autofluor counter | BH1578 lux ind | Anthrax LF inh2 | BoNT F protease
Cc1cc(CNC(=O)c2cc(-c3ccccc3)nc3ccccc23)nn1C | -0.2 | 4049 | i | -0.8 | -2.4
O=C(NCCc1ccc(Cl)cc1)C1CCC(=O)N1Cc1ccccc1Cl (configuration not stated) | 0.6 | 22400* | i | -5.8 | 0.8
CC(=O)c1cc2c(cc1F)C(C)(C)CCC2(C)C | -0.6 | 3864 | i | -5.4 | -1.9
CCc1ccc(NC2=NC(C(=O)NC3CCCCC3)CC(=O)N2)cc1 (configuration not stated) | ? | 20212* | i | -7.8 | 6.0
CCCCNC(=O)c1c(N)n(CCCOC)c2nc3ccccc3nc12 | 2.8 | 21009* | i | 5.9 | -4.3
Cc1cc(C(=O)CSc2nc3ccccc3n2CCC#N)c(C)n1Cc1cccs1 | -3.5 | 12378 | -0.3 | -18.6 | -14.0
O=C(CCC(=O)NC1CCCCCC1)Nc1nnc(C(F)(F)F)s1 | ? | 21138* | i | -6.3 | 5.6
Cn1c(SCCOc2cccc(Cl)c2)nnc1-c1ccncc1 | 0.2 | 3230 | i | -0.3 | -17.0
CCN(CCCn1c(SCC#N)nc2ccccc2c1=O)c1ccccc1 | 2.4 | 19328* | -12.5 | -16.4 | 0.5
